In PubChem BioAssay (EPA / NIEHS) one finds outcome and AC50 data, which are given here for four molecules.

Active and inactive are the calls of the source. The calls were made as follows: active = hit-call score of the fitted dose curve at least 0.9, where 1 is the maximum; inactive = score below 0.9.

Read-out in experiment [1]: Matrix Metallopeptidase 9 (MMP9), MMP9 (gene 4318)
Briefly: BSK_KF3CT_MMP9: BioMAP Diversity Plus: KF3CT Assay for Matrix Metallopeptidase 9 (MMP9) Biomarker Activity (AID 2283074). Conditions: primary human keratinocytes with fibroblasts; actives raise or lower the signal. In a few lines:
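Human keratinocyte and foreskin fibroblast co-culture exposed to chemicals for 24 h; MMP9 biomarker measured by ELISA, bidirectional fitting relative to DMSO; cytotoxicity tracked by SRB total protein staining in parallel cultures.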

Read-out in experiment [2]: urokinase plasminogen activator (uPA), PLAU (gene 5328)
As to the kind of experiment: BSK_KF3CT_uPA: BioMAP Diversity Plus: KF3CT Assay for urokinase plasminogen activator (uPA) Biomarker Activity (AID 2283075). The note with it: primary human keratinocytes with fibroblasts; actives raise or lower the signal. In a few lines: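 Primary human keratinocyte/foreskin fibroblast co-culture exposed to chemical; uPA measured by ELISA at 24 h. Bidirectional fit versus DMSO, with parallel SRB total-protein staining for cytotoxicity.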

Read-out in experiment [3]: CD40, CD40 (gene 958)
Briefly: BSK_LPS_CD40: BioMAP Diversity Plus: LPS Assay for CD40 Biomarker Activity (AID 2283076). The note with it: primary human HUVEC with PBMC; actives raise or lower the signal. In outline:
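ELISA readout of CD40 in HUVEC/PBMC co-culture (BSK_LPS system), 24 h post-dosing; bidirectional curve fit, DMSO baseline; parallel SRB total-protein staining for cytotoxicity.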

Read-out in experiment [4]: E-selectin (Homo sapiens) (UniProt P16581)
As to the kind of experiment: BSK_LPS_Eselectin: BioMAP Diversity Plus: LPS Assay for Eselectin Biomarker Activity (AID 2283077). Conditions: primary human HUVEC with PBMC; actives raise or lower the signal. In a few lines: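 ELISA readout of E-selectin, 24 h post-dose, HUVEC + PBMC co-culture (LPS system). Gain or loss of signal vs DMSO baseline, bidirectional fit.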

Read-out in experiment [5]: Interleukin-8 (IL8), CXCL8 (gene 3576)
Briefly: BSK_LPS_IL8: BioMAP Diversity Plus: LPS Assay for Interleukin-8 (IL8) Biomarker Activity (AID 2283078). The note with it: primary human HUVEC with PBMC; actives raise or lower the signal. In a few lines: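 HUVEC + PBMC co-culture, LPS-activated; test chemicals dosed, IL-8 read by ELISA at 24 h. Bidirectional curve fit vs DMSO baseline (gain or loss of signal).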

Experiment [6] can be described thus: BSK_LPS_SRB: Viability Assessment in the BioMAP Diversity Plus: LPS Assay (AID 2283079).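 Also: total protein by sulforhodamine B absorbance as a cytotoxicity measure; measured one day after compound addition; fitted in both directions against DMSO so loss or gain of signal counts.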 Conditions: primary human HUVEC with PBMC. In outline: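 HUVEC + PBMC co-culture, LPS-stimulated; compound 24 h. 10% TCA fix, 0.1% SRB stain, A560. Bidirectional fit vs DMSO.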
Read-out in experiment [7]: Interleukin-1 alpha (IL1a), IL1A (gene 3552)
As to the kind of experiment: BSK_LPS_IL1a: BioMAP Diversity Plus: LPS Assay for Interleukin-1 alpha (IL1a) Biomarker Activity (AID 2283080). The note with it: primary human HUVEC with PBMC; actives raise or lower the signal. In outline: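 HUVEC/PBMC co-culture, LPS system; 24 h after dosing; IL-1a by ELISA; gain or loss of signal fitted bidirectionally vs DMSO baseline.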

Read-out in experiment [8]: Monocyte Chemoattractant Protein-1 (MCP1), CCL2 (gene 6347)
Briefly: BSK_LPS_MCP1: BioMAP Diversity Plus: LPS Assay for Monocyte Chemoattractant Protein-1 (MCP1) Biomarker Activity (AID 2283081).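 As to AC50: secreted MCP-1 protein quantified by ELISA in culture supernatant.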 The note with it: primary human HUVEC with PBMC; actives raise or lower the signal. In a few lines: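 ELISA read-out of MCP-1 after 24 h chemical dosing of a human umbilical vein endothelial cell/peripheral blood mononuclear cell co-culture stimulated with LPS. Gain or loss of signal fitted relative to DMSO controls.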

A short description of experiment [9]: BSK_LPS_PGE2: BioMAP Diversity Plus: LPS Assay for Prostaglandin E2 (PGE2) Biomarker Activity (AID 2283082). Conditions: primary human HUVEC with PBMC; actives raise or lower the signal. In outline: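 Endpoint derived from bidirectional curve fitting versus DMSO of ELISA-measured PGE2 in LPS-stimulated human primary vascular co-culture (HUVEC with PBMC) harvested at 24 h.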

Read-out in experiment [10]: Macrophage colony-stimulating factor (MCSF), CSF1 (gene 1435)
Briefly: BSK_LPS_MCSF: BioMAP Diversity Plus: LPS Assay for Macrophage colony-stimulating factor (MCSF) Biomarker Activity (AID 2283083). The note with it: primary human HUVEC with PBMC; actives raise or lower the signal. In outline: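 HUVEC + PBMC co-culture (human primary), 24 h post-dose; M-CSF by ELISA; gain/loss of signal fitted bidirectionally vs DMSO baseline.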

Read-out in experiment [11]: Tissue Factor, F3 (gene 2152)
As to the kind of experiment: BSK_LPS_TissueFactor: BioMAP Diversity Plus: LPS Assay for Tissue Factor Biomarker Activity (AID 2283084). Conditions: primary human HUVEC with PBMC; actives raise or lower the signal. In outline: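 HUVEC/PBMC co-culture, LPS-activated; CD142 ELISA read 24 h post-dose; bidirectional curve fit vs DMSO negative control.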

Read-out in experiment [12]: Tumor necrosis factor (Homo sapiens) (UniProt P01375)
Briefly: BSK_LPS_TNFa: BioMAP Diversity Plus: LPS Assay for Tumour Necrosis Factor alpha (TNFa) Biomarker Activity (AID 2283085). Conditions: primary human HUVEC with PBMC; actives raise or lower the signal. In outline: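 Primary human vascular co-culture of HUVEC and PBMC; TNFa ELISA 24 h after treatment, analysed as increase or decrease relative to DMSO control.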

Read-out in experiment [13]: Vascular cell adhesion molecule 1 (VCAM1), VCAM1 (gene 7412)
As to the kind of experiment: BSK_LPS_VCAM1: BioMAP Diversity Plus: LPS Assay for Vascular cell adhesion molecule 1 (VCAM1) Biomarker Activity (AID 2283086). The note with it: primary human HUVEC with PBMC; actives raise or lower the signal. In a few lines:
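Primary human vascular co-culture (umbilical vein endothelium plus PBMC) stimulated with LPS received chemical; 24 h later VCAM-1 was read by ELISA. Overt cytotoxicity was assessed by sulforhodamine B staining of parallel cultures at the same time point.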

Read-out in a further experiment: CD38, CD38 (gene 952)
Briefly: BSK_SAg_CD38: BioMAP Diversity Plus: SAg Assay for CD38 Biomarker Activity (AID 2283087). The note with it: primary human HUVEC with PBMC; actives raise or lower the signal. In a few lines: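 Fluorescence ELISA of cell-surface CD38 served as the read-out, with either increase or decrease fitted against DMSO controls. Cells were a human umbilical vein endothelium plus PBMC co-culture under SEB/TSST-1 stimulation, measured 24 h after dosing.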

Read-out in experiment [14]: CD40, CD40 (gene 958)
Briefly: BSK_SAg_CD40: BioMAP Diversity Plus: SAg Assay for CD40 Biomarker Activity (AID 2283088). The note with it: primary human HUVEC with PBMC; actives raise or lower the signal. In outline: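 HUVEC/PBMC co-culture, 24 h post-dose; CD40 by ELISA, fluorescence intensity; bidirectional fit vs DMSO negative control.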

Read-out in another experiment: CD69, CD69 (gene 969)
Briefly: BSK_SAg_CD69: BioMAP Diversity Plus: SAg Assay for CD69 Biomarker Activity (AID 2283089). The note with it: primary human HUVEC with PBMC; actives raise or lower the signal. In a few lines: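 Endothelial/PBMC co-culture; chemical added; 24 h incubation; CD69 ELISA with fluorescence detection; bidirectional fit vs DMSO.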

Read-out in experiment [15]: Monocyte Chemoattractant Protein-1 (MCP1), CCL2 (gene 6347)
Briefly: BSK_SAg_MCP1: BioMAP Diversity Plus: SAg Assay for Monocyte Chemoattractant Protein-1 (MCP1) Biomarker Activity (AID 2283090). Conditions: primary human HUVEC with PBMC; actives raise or lower the signal. In a few lines:
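MCP-1 levels in the endothelial–PBMC SAg co-culture were quantified by ELISA at 24 h post-dosing; both increases and decreases versus DMSO scored. Cytotoxicity monitored by SRB total protein in parallel cultures.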

Read-out in experiment [16]: E-selectin (Homo sapiens) (UniProt P16581)
As to the kind of experiment: BSK_SAg_Eselectin: BioMAP Diversity Plus: SAg Assay for Eselectin Biomarker Activity (AID 2283091). Conditions: primary human HUVEC with PBMC; actives raise or lower the signal. In outline:
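E-selectin ELISA readout at 24 h post-dosing in human umbilical vein endothelial cell/PBMC co-culture; gain or loss of signal fitted relative to DMSO baseline.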

Read-out in experiment [17]: Monokine induced gamma interferon (MIG), CXCL9 (gene 4283)
Briefly: BSK_SAg_MIG: BioMAP Diversity Plus: SAg Assay for Monokine induced gamma interferon (MIG) Biomarker Activity (AID 2283092). The note with it: primary human HUVEC with PBMC; actives raise or lower the signal. In a few lines: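 Measures CXCL9 protein by ELISA in a human vascular primary-cell co-culture (umbilical vein endothelium with PBMC) 24 h after chemical addition. Activity is scored up or down from the DMSO control.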

Read-out in experiment [18]: C-C motif chemokine 2 (Homo sapiens) (UniProt P13500)
As to the kind of experiment: BSK_KF3CT_MCP1: BioMAP Diversity Plus: KF3CT Assay for Monocyte Chemoattractant Protein 1 (MCP1/CCL2) Biomarker Activity (AID 2283073). Conditions: primary human keratinocytes with fibroblasts; actives raise or lower the signal. In outline: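 KF3CT skin co-culture (keratinocytes/foreskin fibroblasts), 24 h post-dose; MCP-1 by ELISA; gain/loss of signal fit bidirectionally vs DMSO baseline.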

Sequence of E-selectin (Homo sapiens) (P16581 whole entry, looked up): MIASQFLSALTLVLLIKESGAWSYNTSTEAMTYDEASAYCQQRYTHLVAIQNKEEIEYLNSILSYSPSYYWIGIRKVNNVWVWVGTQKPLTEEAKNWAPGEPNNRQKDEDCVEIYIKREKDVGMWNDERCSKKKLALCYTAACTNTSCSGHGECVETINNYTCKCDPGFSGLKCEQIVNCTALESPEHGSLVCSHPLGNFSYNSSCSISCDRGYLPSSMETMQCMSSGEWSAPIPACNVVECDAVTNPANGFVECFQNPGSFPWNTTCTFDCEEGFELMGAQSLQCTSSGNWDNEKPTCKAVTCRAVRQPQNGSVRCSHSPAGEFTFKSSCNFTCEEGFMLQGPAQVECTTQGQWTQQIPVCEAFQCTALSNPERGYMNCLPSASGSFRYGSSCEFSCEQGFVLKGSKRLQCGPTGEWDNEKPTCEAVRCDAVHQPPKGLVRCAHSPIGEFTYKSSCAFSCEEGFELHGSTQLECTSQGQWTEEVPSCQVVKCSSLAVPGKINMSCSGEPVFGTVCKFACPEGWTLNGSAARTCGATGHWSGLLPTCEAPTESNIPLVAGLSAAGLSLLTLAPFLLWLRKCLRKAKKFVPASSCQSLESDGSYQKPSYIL
Sequence of Tumor necrosis factor (Homo sapiens) (P01375 whole entry, looked up): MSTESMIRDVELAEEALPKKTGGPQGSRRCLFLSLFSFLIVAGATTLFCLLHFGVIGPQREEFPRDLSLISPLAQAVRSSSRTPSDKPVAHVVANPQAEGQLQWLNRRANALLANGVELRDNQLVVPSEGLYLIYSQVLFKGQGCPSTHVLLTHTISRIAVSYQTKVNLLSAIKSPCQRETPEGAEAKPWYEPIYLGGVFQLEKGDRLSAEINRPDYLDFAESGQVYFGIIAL

On to `CN(C)C(=S)S`, for which the outcome in [1] was “inactive”; in [2], “inactive”; with CD40, CD40 (gene 958) [3] it was “inactive”; in experiment [4], “inactive”; in [5], “inactive”; in experiment [6], “inactive”. Moreover, the outcome in [7], in experiment [8], in experiment [9], in experiment [10], in experiment [11] and in experiment [12] was inactive. The outcome is “inactive” in [13]; “inactive” in the experiment with CD38, CD38 (gene 952); “inactive” with CD40, CD40 (gene 958) [14]; “inactive” with CD69, CD69 (gene 969); “inactive” in [15]; “inactive” in experiment [16]. For the same molecule, in experiment [17], the result was inactive.

`O=[N+]([O-])c1ccc(Nc2ccccc2)cc1`: the outcome was “inactive” in [18]; “inactive” in experiment [2]; “inactive” with CD40, CD40 (gene 958) [3]; “inactive” in experiment [4]; “inactive” in [5]; “inactive” in experiment [6]. The result in [7], in experiment [8], in [9], in [10], in experiment [11] and in experiment [13] was inactive. For the same molecule, the outcome with CD38, CD38 (gene 952) is “inactive”; in the experiment with CD40, CD40 (gene 958) [14], “inactive”; with CD69, CD69 (gene 969) it was “inactive”; in experiment [15], “inactive”; in [16] it was “inactive”; in experiment [17] it was “inactive”.

`N#Cc1cccnc1`: the outcome in experiment [18] was “inactive”; in experiment [2], “inactive”; in the experiment with CD40, CD40 (gene 958) [3] it was “inactive”; in [4], “inactive”; in experiment [5], “inactive”; in [6], “inactive”. The result in experiment [7], in experiment [8], in experiment [9], in experiment [10], in experiment [11] and in [13] was inactive. Besides, the outcome with CD38, CD38 (gene 952) is “inactive”; with CD40, CD40 (gene 958) [14], “inactive”; with CD69, CD69 (gene 969) it was “inactive”; in experiment [15], “inactive”; in [16], “inactive”; in [17], “inactive”.

As for `Oc1cccc(-c2ccccc2)c1`, the outcome in experiment [18] was “inactive”; in experiment [2] it was “inactive”; in experiment [5], “inactive”; in experiment [7], “inactive”; in experiment [10], “inactive”; with CD38, CD38 (gene 952), “inactive”. The outcome with CD69, CD69 (gene 969) was “inactive”; in [17], “inactive”. The AC50 with CD40, CD40 (gene 958) [3] was 20 µM (active); in [4], 32.5 µM (active); in experiment [6] it was 29.8 µM (active); in experiment [8], 4.9 µM (active); in experiment [9], 8.25 µM (active); in experiment [11], 33.3 µM (active). Further, the AC50 in experiment [13] is 20 µM (active); in the experiment with CD40, CD40 (gene 958) [14] it was 30.8 µM (active); in experiment [15] it was 20 µM (active); in experiment [16], 33.6 µM (active).
